Results taken from the supplement of paper PMC9254222.
The full ranking holds about 1,100 compounds; the median of “Wnt reporter firefly/Renilla luciferase ratio relative to plate median” is about 1.1, and the highest 2% start at about 1.6. Only a selection was taken, and the highest values are over-represented in it overall.

Test system: HEK293T (UBE3A T485A transfected, BAR Wnt reporter)
Test: Wnt reporter firefly/Renilla luciferase ratio relative to plate median (fold (linear ratio)); higher = more Wnt/beta-catenin reporter activation
Conditions: 24 h
Method in brief: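 Using Fugene 6, HEK293T cells in white 384-well plates (4500 cells/well; DMEM, 10% FBS, 37°C, 5% CO2) were transfected with a BAR firefly luciferase Wnt reporter, TK-Renilla and an expression plasmid. After four hours, robots dosed the chemicals at 0.01–100 uM, and a Dual-Glo luciferase readout followed 24 h later. Per-plate median-centred firefly/Renilla ratios gave Wnt activity, while per-plate median-centred raw Renilla signals gave cell health. Four biological replicates were averaged.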

SMILES | Wnt reporter firefly/Renilla luciferase ratio (concentration: 0.1 uM) | Wnt reporter firefly/Renilla luciferase ratio (concentration: 1 uM) | Wnt reporter firefly/Renilla luciferase ratio (concentration: 10 uM) | Wnt reporter firefly/Renilla luciferase ratio (concentration: 100 uM) | Wnt reporter firefly/Renilla luciferase ratio (concentration: 0.01 uM)
CCCCc1ccccc1 [Butylbenzene] | 0.995 | 1.31 | 1.01 | 0.948 | –
O=P(OC(CCl)CCl)(OC(CCl)CCl)OC(CCl)CCl | 1.19 | 0.764 | 1.31 | 0.44 | –
Clc1ccccc1-c1nnc(-c2ccccc2Cl)nn1 [Clofentezine] | 1.25 | 0.999 | 1.19 | 1.59 | 1.31
COC(=O)c1ccccc1C(=O)OC [Dimethyl phthalate] | 1.21 | 1.21 | 1.2 | 1.42 | 1.03
N#Cc1cccnc1 [3-Pyridinecarbonitrile] | 0.974 | 1.13 | 1.25 | 1.35 | –
c1ccc(-c2ccccc2)cc1 [Biphenyl] | 1.39 | 1.01 | 1.25 | 1.46 | –
O=[N+]([O-])c1ccc(Cl)c(Cl)c1 [3,4-Dichloronitrobenzene] | 1.21 | 1.14 | 1.29 | 1.54 | –
ClC1=C(Cl)C2(Cl)C3C4OC4C(Cl)C3C1(Cl)C2(Cl)Cl (stereo unspecified) [Heptachlor epoxide] | 1.18 | 1.23 | 1.06 | 1.5 | –
O=C(Nc1ccccc1)Nc1ccnc(Cl)c1 [Forchlorfenuron] | 1.16 | 0.957 | 0.694 | – | 1.1
CC(=O)N=C1C=CC(=O)C=C1 | 1.17 | 1 | 0.923 | 1.08 | 0.925
CCOc1nc(F)cc2nc(S(=O)(=O)Nc3c(Cl)cccc3Cl)nn12 [Diclosulam] | 1.38 | 0.954 | 1.05 | 0.892 | 1.4
ClC1=C(Cl)C2(Cl)C3C(Cl)C=CC3C1(Cl)C2(Cl)Cl (stereo unspecified) [Heptachlor] | 0.972 | 1.07 | 1.17 | 1.24 | –
COP(=S)(OC)SCn1nnc2ccccc2c1=O [Azinphos-methyl] | 0.911 | 0.978 | 0.89 | 0.837 | 1.01
N#CC(Br)Br [Dibromoacetonitrile] | 1.15 | 1.01 | 1.17 | 1.19 | –
c1ccc(C2CO2)cc1 (stereo unspecified) [Styrene oxide] | 1.23 | 0.89 | 1.19 | 1.71 | –
C=CC(N)=O [Acrylamide] | 0.86 | 0.905 | 0.839 | 1.1 | –
CCCN(CCC)c1c([N+](=O)[O-])cc(C(C)C)cc1[N+](=O)[O-] [Isopropalin] | 1.07 | 1.04 | 1.11 | 1.31 | –
CCNc1nc(Cl)nc(NCC)n1 [Simazine] | 1.19 | 1.01 | 1.06 | 1.52 | 1
CC(Cl)(Cl)C(=O)O [Dalapon] | 1.05 | 1.18 | 1.08 | 1.25 | –
Cc1cccc([N+](=O)[O-])c1 [3-Nitrotoluene] | 1.02 | 1.03 | 0.836 | 1.17 | –
C[n+]1ccc(-c2cc[n+](C)cc2)cc1 [Paraquat] | 1.36 | 1.06 | 1.01 | 1.77 | 1.31
COP(=S)(OC)Oc1ccc([N+](=O)[O-])cc1 [Methyl parathion] | 1.05 | 1.21 | 1.02 | 0.89 | 1.23

SMILES | Wnt reporter firefly/Renilla luciferase ratio (concentration: 0.1 uM) | Wnt reporter firefly/Renilla luciferase ratio (concentration: 1 uM) | Wnt reporter firefly/Renilla luciferase ratio (concentration: 10 uM) | Wnt reporter firefly/Renilla luciferase ratio (concentration: 100 uM) | Wnt reporter firefly/Renilla luciferase ratio (concentration: 0.01 uM)
CS/C(C)=N/OC(=O)N(C)SN(C)C(=O)O/N=C(\C)SC [Thiodicarb] | 1.86 | 1.6 | 1.15 | – | 1.53
Cc1cc(-c2ccc(N)c(C)c2)ccc1N [3,3'-Dimethylbenzidine] | 1.15 | 0.925 | 0.831 | 0.556 | –
Cc1ccc(N)cc1 [4-Methylaniline] | 1.14 | 1.18 | 1.34 | 1.79 | –
C1=Cc2cccc3cccc1c23 [Acenaphthylene] | 1.29 | 1.26 | 1.41 | 0.898 | –
O=[N+]([O-])c1c(Cl)c(Cl)c(Cl)c(Cl)c1Cl [Pentachloronitrobenzene] | 0.765 | 1 | 0.856 | 1.26 | 0.743
Clc1cccc(Cl)c1 [1,3-Dichlorobenzene] | 1.15 | 1.18 | 1.45 | 1.77 | –
CC(C)N1C(=O)c2ccccc2NS1(=O)=O [Bentazone] | 0.947 | 0.964 | 0.949 | 0.329 | 1.46
CCCCC(O)(Cn1cncn1)c1ccc(Cl)cc1Cl (stereo unspecified) [Hexaconazole] | 0.897 | 1 | 0.919 | 0.397 | 0.917
CCC(CC)Nc1c([N+](=O)[O-])cc(C)c(C)c1[N+](=O)[O-] [Pendimethalin] | 0.866 | 0.946 | 0.92 | 1.08 | 0.882
NC1=NC(O)C2C3OC4(O)OC(C(O)C2(N1)C4O)C3(O)CO (stereo unspecified) [Tetrodotoxin (TTX)] | 1.12 | 1.09 | 1.06 | 1.8 | 1.05
Oc1c(Cl)cc(Cl)cc1Cl [2,4,6-Trichlorophenol] | 0.821 | 1.09 | 1.37 | 0.524 | –
O=[N+]([O-])c1cc(C(F)(F)F)c(Cl)c([N+](=O)[O-])c1Nc1ncc(C(F)(F)F)cc1Cl [Fluazinam] | 0.969 | 1.24 | 0.338 | – | 0.902
CCOc1cccc([C@]2(N3CCN(c4ccccc4)CC3)CC[C@@H](C)CC2)c1.CS(=O)(=O)O | 1.38 | 0.926 | 1.05 | 1.12 | –
Clc1ccc(C(c2ccc(Cl)cc2)C(Cl)Cl)cc1 | 0.983 | 0.999 | 0.984 | 1.16 | –
c1cc2ccc3cccc4ccc(c1)c2c34 [Pyrene] | 1.09 | 0.96 | 1.05 | 0.354 | –
COS(=O)(=O)[O-].Cn1c(-c2ccccc2)cc(-c2ccccc2)[n+]1C [Difenzoquat metilsulfate] | 0.813 | 1.1 | 0.847 | 0.425 | 0.771
CNC(=O)N(C)c1nnc(C(C)(C)C)s1 [Tebuthiuron] | 1.39 | 1.32 | 1.67 | 1.5 | 1.35
O=S(=O)([O-])C(F)(F)C(F)(F)C(F)(F)C(F)(F)F.[K+] | 1.15 | 1.04 | 1.23 | 1.73 | –
N=C(Nc1ccccc1)Nc1ccccc1 [1,3-Diphenylguanidine] | 1.06 | 1.28 | 0.977 | 1.02 | –
CS(=O)(=O)c1cc(C(F)(F)F)ccc1C(=O)c1cnoc1C1CC1 [Isoxaflutole] | 1.4 | 1.02 | 1.36 | 1.45 | 1.11
CCOP(=S)(OCC)Oc1nc(Cl)c(Cl)cc1Cl [Chlorpyrifos] | 1.11 | 1.01 | 0.926 | 1.12 | –
CN(C)c1ccc(Cc2ccc(N(C)C)cc2)cc1 [4,4'-Methylenebis(N,N-dimethylaniline)] | 1.02 | 1.07 | 1.14 | 0.474 | –

SMILES | Wnt reporter firefly/Renilla luciferase ratio (concentration: 0.1 uM) | Wnt reporter firefly/Renilla luciferase ratio (concentration: 1 uM) | Wnt reporter firefly/Renilla luciferase ratio (concentration: 10 uM) | Wnt reporter firefly/Renilla luciferase ratio (concentration: 100 uM) | Wnt reporter firefly/Renilla luciferase ratio (concentration: 0.01 uM)
O=S(=O)([O-])C(F)(F)C(F)(F)C(F)(F)C(F)(F)C(F)(F)C(F)(F)F.[K+] | 1.21 | 0.967 | 1.07 | 1.21 | –
O=[N+]([O-])c1ccc(Cl)cc1 [1-Chloro-4-nitrobenzene] | 1.04 | 1.2 | 1.02 | 1.38 | –
CO/C=C(/C(=O)OC)c1ccccc1Oc1cc(Oc2ccccc2C#N)ncn1 [Azoxystrobin] | 1.25 | 1.04 | 0.786 | 0.984 | 1.4
Clc1ccc(C(c2ccccc2Cl)C(Cl)(Cl)Cl)cc1 (stereo unspecified) | 0.989 | 0.858 | 0.978 | 1.08 | –
C#CCOS(=O)OC1CCCCC1Oc1ccc(C(C)(C)C)cc1 (stereo unspecified) [Propargite] | 1.16 | 1.02 | 0.934 | 0.259 | 1.24
Cc1ccc([N+](=O)[O-])cc1C [1,2-Dimethyl-4-nitrobenzene] | 0.844 | 1.17 | 1.19 | 1.42 | –
C=CC(=O)NCNC(=O)C=C [N,N'-Methylenebisacrylamide] | 0.951 | 0.999 | 1.03 | 1.21 | –
c1ccc2c(c1)oc1ccccc12 [Dibenzofuran] | 1.04 | 0.95 | 1.02 | 1.15 | –
Cl[C@H]1[C@H](Cl)[C@@H](Cl)[C@H](Cl)[C@@H](Cl)[C@@H]1Cl [beta-Hexachlorocyclohexane] | 1.05 | 0.913 | 1.12 | 1.03 | –
NCCO.O=C(O)c1nc(Cl)ccc1Cl [Clopyralid-olamine] | 0.94 | 1.18 | 1.56 | 2.61 | 0.868
Clc1nc(Cl)nc(Nc2ccccc2Cl)n1 [Anilazine] | 0.926 | 1.15 | 1.18 | 1.07 | 0.958
ClC1=C(Cl)C(Cl)(Cl)C(Cl)=C1Cl [Hexachlorocyclopentadiene] | 1.24 | 0.958 | 1.02 | 0.638 | –
CC(C)OC(=O)Nc1cccc(Cl)c1 [Chlorpropham] | 1.78 | 1.23 | 1.47 | 0.823 | 1.45
CNC(=O)/C=C(\C)OP(=O)(OC)OC [Monocrotophos] | 1.1 | 1.22 | 1.06 | 1.12 | 0.971
CC(C)N(C(=O)COc1nnc(C(F)(F)F)s1)c1ccc(F)cc1 [Flufenacet] | 0.746 | 0.898 | 0.605 | 0.254 | 0.973
O=C(O)C(F)(F)C(F)(F)C(F)(F)C(F)(F)C(F)(F)C(F)(F)C(F)(F)C(F)(F)F | 1.29 | 0.95 | 1.12 | 0.369 | –
COC(=O)c1c(C(F)F)nc(C(F)(F)F)c(C2=NCCS2)c1CC(C)C [Thiazopyr] | 0.899 | 0.947 | 0.872 | 0.82 | 0.815
CCOP(=S)(OCC)SCn1c(=O)oc2cc(Cl)ccc21 [Phosalone] | 1.45 | 1.27 | 1.03 | 0.607 | 1.62
N#Cc1nn(-c2c(Cl)cc(C(F)(F)F)cc2Cl)c(N)c1S(=O)C(F)(F)F (stereo unspecified) [Fipronil] | 0.896 | 0.987 | 0.889 | 0.402 | 0.954
Nn1cnnc1 [4-Amino-1,2,4-triazole] | 1.22 | 0.928 | 1.27 | 1.43 | –
N#Cc1c(Cl)c(Cl)c(Cl)c(C#N)c1Cl [Chlorothalonil] | 0.784 | 1.16 | 0.725 | – | 0.876
Clc1cccc(C(Cl)(Cl)Cl)n1 [Nitrapyrin] | 1.01 | 0.881 | 1.03 | 1.23 | 1.08
